Sampled rows, rich in hits. Any-hit rate of the full collection: about 2.3%.
MsrA inh: inhibits bovine methionine sulfoxide reductase A; purified bovine MsrA, absorbance read-out; inhibition, % at 15.5 µM; 360,000 compounds, 0.75% hits; in the data active means inhibition above about 4.5%;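 further: 0% = vehicle wells with enzyme and 100% = reference inhibitor wells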
EBNA-1 inh: blocks EBNA-1 binding to DNA; AID 1950; EBNA-1 DNA binding, fluorescence polarization; 300,000 compounds, 0.34% hits; inhibition, % at 14.8 µM; in the data active means inhibition above about 28%
bovine MsrA act: activates bovine MsrA enzyme. purified bovine MsrA, absorbance read-out. activation, % at 10.6 µM. 360,000 compounds, 0.3% hits. AID 602163; in the data active means activation above about 7.5%;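 further: 0% = vehicle and 100% = reference activator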
ZTA counter: ZTA (EBV) inhibition in EBNA-1 counter-screen; P03206; ZTA-DNA binding, fluorescence polarization; inhibition, % at 11 µM; 320,000 compounds, 0.15% hits; AID 2234; in the data active means inhibition above about 33%
PP1 inh: blocks human PP1-alpha phosphatase, a PP5 counter-screen | P62136 | inhibition, % at 6.7 µM | AID 2235 | 320,000 compounds, 0.9% hits | purified PP1alpha, OMFP fluorescence;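 active means inhibition above the mean inhibition of all tested compounds plus 3 SD, computed separately for each screening campaign, cut at about 15% in these data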
PP5 inh: PP5 (human) phosphatase inhibition. P53041. purified PP5c, OMFP substrate fluorescence. inhibition, % at 6.7 µM. 320,000 compounds, 0.18% hits. AID 1987;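 active means inhibition above the campaign's mean inhibition across all tested compounds plus 3 SD, cut at about 9.5% in these data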;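 further: 0% = DMSO only and 100% = 100 µM cantharidin control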
Target sequence (P53041 whole entry, looked up): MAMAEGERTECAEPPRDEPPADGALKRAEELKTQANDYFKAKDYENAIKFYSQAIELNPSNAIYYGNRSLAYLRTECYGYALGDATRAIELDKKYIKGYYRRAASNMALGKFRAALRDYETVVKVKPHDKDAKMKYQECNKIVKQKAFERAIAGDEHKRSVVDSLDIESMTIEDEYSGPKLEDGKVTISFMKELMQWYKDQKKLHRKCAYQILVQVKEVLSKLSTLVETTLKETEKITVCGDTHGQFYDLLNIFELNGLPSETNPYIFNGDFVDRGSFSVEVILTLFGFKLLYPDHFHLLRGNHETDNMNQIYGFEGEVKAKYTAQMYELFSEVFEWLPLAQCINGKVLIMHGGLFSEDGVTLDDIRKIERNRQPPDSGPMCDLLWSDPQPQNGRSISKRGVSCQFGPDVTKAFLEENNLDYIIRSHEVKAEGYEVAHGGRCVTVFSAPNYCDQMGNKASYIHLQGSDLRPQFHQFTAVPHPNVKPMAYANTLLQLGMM
PP1 confirm: confirmation of human PP1 phosphatase inhibitors; purified PP1alpha, OMFP substrate fluorescence; shares compounds with PP1 inh; inhibition, % at 6.7 µM; 1,900 compounds, 52% hits;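 active means mean PP1 inhibition above a set limit taken from the earlier primary screen, cut at about 15% in these data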
PP5 inh counter: PP5 phosphatase inhibition, counter-screen for PP1 inhibitors; shares compounds with PP1 inh; purified PP5c, OMFP fluorescence; inhibition, % at 6.7 µM; 1,900 compounds, 4% hits;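 active means mean PP5 inhibition over triplicate wells above about 9.5% taken from the earlier PP1 screen, limit read from the data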
Numbers without * were called inactive; / = no result shown.

SMILES	MsrA inh	EBNA-1 inh	bovine MsrA act	ZTA counter	PP1 inh	PP5 inh	PP1 confirm	PP5 inh counter
Cc1ccc2nc(NC(=O)C3CCN(S(=O)(=O)c4cc([N+](=O)[O-])ccc4Cl)CC3)sc2c1	0	14	-4	5	20*	1	26*	3
COc1ccc(C)cc1NC(=O)c1cccc(-c2ccc(OC(C)=O)cc2)c1	-1	-4	-2	-3	3	2	/	/
O=S(=O)(c1ccc(NC(=S)N/N=C/c2ccc(O)c(O)c2)cc1)N1CCOCC1	1	-9	-8	-2	-2	1	/	/
COc1ccc(CCNc2ccc(C(CC(N)=O)NC(=O)Cc3ccc(Br)cc3)cc2[N+](=O)[O-])cc1 (configuration not stated)	1	-11	-4	-4	18*	-5	26*	-3
O=c1[nH]n2c(=O)c3c([nH]c2c1N=Nc1cccc(C(F)(F)F)c1)CCCC3	1	27	-7	22	26*	1	24*	0
O=C(/C=C/c1ccco1)NC(=S)Nc1cc(-c2nc3ccccc3s2)ccc1Cl	2	7	-6	6	2	1	/	/
NC(=O)CC(NC(=O)Cc1ccc(Br)cc1)c1ccc(NCCc2ccccc2F)c([N+](=O)[O-])c1 (configuration not stated)	-1	-1	-2	7	24*	3	25*	-1
CCc1ccc(Nc2n[n+](-c3ccccc3)c(-c3c(Cl)cccc3Cl)s2)cc1	0	-10	-3	-23	31*	-4	3	2
Cc1ccc(S(=O)(=O)N(CC(=O)N/N=C/c2ccccc2C(=O)O)c2cc(Cl)cc(Cl)c2)cc1	1	4	-5	-10	19*	1	19*	1
COc1ccc(CNC(=S)Nc2cc(OC)ccc2OC)cc1	0	-7	-3	-5	63*	2	-3	-5
Cn1cnnc1SCc1ccc(C(=O)N=Nc2c(O)n(Cc3ccc(Cl)cc3)c3ccccc23)cc1	2	-4	-7	0	20*	2	16*	-2
CC(=O)c1ccc2c(c1)C1C=CCC1C(c1ccncc1)N2 (configuration not stated)	1	-2	-2	-29	2	2	/	/
O=C(Nc1cc(Cl)cc(Cl)c1)N1CCCC1	0	-6	-1	-18	0	0	/	/
CN1CCN(C(c2ccc(Br)cc2)c2cc(Cl)c3cccnc3c2O)CC1 (configuration not stated)	1	-12	0	-6	24*	5	3	-1
CCS(=O)(=O)c1ccc2oc(Nc3cccc(OC)c3)nc2c1	0	-4	0	-24	0	-2	/	/
CCCCCCCCN1C(=O)[C@H](CC(=O)NCCCOCCCC)C[C@@]2(C(=O)OC)CCCCC=C12	0	/	0	/	/	/	/	/
CCC(C)NS(=O)(=O)c1ccc(NC(=O)C(Sc2ccccc2)c2ccccc2)cc1 (configuration not stated)	-1	2	-2	9	2	4	/	/
CCN1/C(=C/C(=O)c2ccco2)Sc2ccccc21	1	7	1	0	-2	0	/	/
COc1cnc(-c2ccccn2)nc1N(C)C	1	-5	-4	-3	4	2	/	/
Cc1ccc(C)c(S(=O)(=O)N2CCN(Cc3ccc(O)c4ncccc34)CC2)c1	-1	-19	-3	-11	31*	6	30*	-7
Cc1ccnc(NS(=O)(=O)c2ccc(NC(=O)c3cc(-c4ccccc4)nc4ccccc34)cc2)n1	1	7	0	7	-3	1	/	/
O=c1[nH]c(SCc2nc3c(cnn3-c3ccccc3)c(=O)[nH]2)nc2ccccc12	0	/	-1	/	/	/	/	/
COc1ccc(-c2cc(CCCC(=O)NCCc3ccccc3)no2)cc1	-1	-9	-10	6	-6	1	/	/
CCc1nnc(NS(=O)(=O)c2ccc(NC(=S)NC(=O)/C=C/c3ccc(C(C)C)cc3)cc2)s1	/	24	-8	31	26*	5	32*	6
O=C(/C=C/c1ccccc1)NC(=S)NNC(=O)Cc1cccs1	3	0	6	-2	24*	-1	17*	-4
SMILES	MsrA inh	EBNA-1 inh	bovine MsrA act	ZTA counter	PP1 inh	PP5 inh	PP1 confirm	PP5 inh counter
CCN(CC)CCN(Cc1cc2cc3c(cc2[nH]c1=O)OCCO3)C(=S)NCC1CCCO1 (configuration not stated)	1	-16	-1	2	7	-1	/	/
CCOC(=O)c1cnc(-n2nc(C)cc2C)nc1NCc1ccc2c(c1)OCO2	0	1	-1	14	31*	3	59*	-5
CN1C=CC=C/C1=C1\SC(=S)N(c2ccccc2)C1=O	1	4	-9	-21	1	3	/	/
Cc1ccc(C)c(Cn2nnc3c(=O)[nH]c(C4CCN(S(=O)(=O)c5ccc(S(=O)(=O)NC6CC6)cc5)CC4)nc32)c1	-1	-2	-1	12	18*	5	15*	5
c1ccc2c(c1)COC(CNC1CCCCC1)OC2	1	10	-9	8	-5	-3	/	/
CCCCn1c(N)c(N(CCOC)C(=O)c2ccc(-c3ccc(C(C)=O)cc3)o2)c(=O)[nH]c1=O	4	-8	-3	-17	-3	0	/	/
Cc1ccc2nc(-c3ccccc3)nn2c1	0	/	-5	/	/	/	/	/
NC(=O)CC(NC(=O)c1ccc(Br)cc1)c1ccc(NCc2ccc(F)cc2)c([N+](=O)[O-])c1 (configuration not stated)	0	-4	-3	2	19*	3	26*	-3
CCCCOC(=O)c1ccc(NC(=O)c2ccccc2OC)cc1	-1	-4	-4	4	64*	7	1	2
CCCCc1ccc(Nc2nc(CCC)cc(=O)[nH]2)cc1	0	-4	-1	-6	18*	8	7	4
COc1cccc2cc(C(=O)C3=C(O)C(=O)N(CCN4CCOCC4)C3c3ccc(C(C)(C)C)cc3)oc12 (configuration not stated)	-1	-7	-2	11	21*	4	27*	1
Cc1cc(C)n(-c2ccc(C(=O)OCn3nnc4ccccc4c3=O)cc2)n1	0	6	0	4	0	3	/	/
Cc1cc(N/N=C/c2ccc(Cl)cc2)nc(NCc2ccccc2)n1	0	5	-3	-8	19*	6	2	-1
N#CCC(=O)Nc1ccc(C(=O)OCC(=O)N2CCCC2=O)cc1	0	-4	-2	-17	0	0	/	/

Compound activity (PubChem)
